Results on seven compounds are retold here after PubChem BioAssay (NCATS).

Inconclusive results are not listed. Activity calls are given as the source filed them. Unless noted, calls follow the shape of the dose curve; as a rule, active = well fitted curve in either direction with a large enough effect (not every such curve was filed as active); inconclusive = small, poorly fitted or top-dose-only effect, or another doubt; inactive = flat fitted curve, though single readings scatter. Where only a bound is given, the exact number is not on record here.

The target of assay [1] is Lysosomal acid glucosylceramidase (Homo sapiens) (UniProt P04062). The experiment in a line: Glucocerebrosidase-p2 (AID 348; in the data active = potency below about 10 µM; also: potency is read from the fitted curve at half-maximal effect). Particulars: purified GBA, blue fluorogenic substrate, 40 min. Put shortly: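 Compounds titrated from 0.6 nM upwards against 0.2 nM enzyme in pH 5.9 citric acid/KH2PO4, taurocholate, tween-20; blue fluorogenic substrate 80 uM, 40 min room temperature, stopped and read Ex 365/Em 440 for AC50.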
Chain of Lysosomal acid glucosylceramidase (Homo sapiens) (P04062 whole entry, looked up): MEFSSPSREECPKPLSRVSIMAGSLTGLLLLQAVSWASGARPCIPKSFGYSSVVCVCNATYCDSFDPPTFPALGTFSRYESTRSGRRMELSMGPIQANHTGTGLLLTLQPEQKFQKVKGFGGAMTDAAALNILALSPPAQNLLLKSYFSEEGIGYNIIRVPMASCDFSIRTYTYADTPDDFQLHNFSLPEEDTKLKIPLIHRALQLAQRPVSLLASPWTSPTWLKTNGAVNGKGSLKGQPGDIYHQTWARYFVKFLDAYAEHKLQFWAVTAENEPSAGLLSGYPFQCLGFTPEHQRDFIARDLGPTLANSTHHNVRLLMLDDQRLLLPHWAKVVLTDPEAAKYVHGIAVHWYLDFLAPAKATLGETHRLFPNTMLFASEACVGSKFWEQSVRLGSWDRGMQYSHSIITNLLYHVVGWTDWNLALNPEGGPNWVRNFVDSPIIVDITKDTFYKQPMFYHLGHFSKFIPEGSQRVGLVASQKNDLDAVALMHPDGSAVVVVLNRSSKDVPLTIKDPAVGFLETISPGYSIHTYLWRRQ

A short description of assay [2]: AP1 Signaling Pathway (AID 357).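 Also: ME-180 reporter cells stimulated with EGF at its EC50 level; % is scaled to controls: 0 for no effect and ±100 for the full control effect.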 The following applies: ME-180 AP-1-bla reporter, EGF-induced, beta-lactamase ratio, 5 h; at 7.69 µM (top of the series) unless noted. An outline of the steps: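 Titration-series screen for positive or negative modulators of EC50 EGF-induced signaling in ME-180 cells carrying an AP-1-driven beta-lactamase reporter. After 5 hours at 37 degrees Celsius, CCF4 460nm/530nm emission ratio gave %Activity; AC50 values derived.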

Assay [3] deals with Cytochrome P450 1A2 (Homo sapiens) (UniProt P05177). The experiment in a line: p450-cyp1a2 (AID 410; calls by dose curve; also: potency is read from the fitted curve at half-maximal effect;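 as to activity change, negative = inhibition: -100% = full effect of reference inhibitor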). Particulars: recombinant CYP1A2, luciferin-ME demethylation, luminescence; series mostly up to 57 µM. An outline of the steps:
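Inhibition was calculated relative to 57 uM furafylline (full inhibition). The reaction used human CYP1A2 at 20nM with Luciferin-ME at its Km, 100uM, driven by an NADPH-regenerating system for 60 min at room temperature.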

Assay [4] can be described thus: NFAT Signaling Pathway (AID 444).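 Also: carbachol stimulus at about its EC50 of 1 µM final; % is scaled to controls: 0 for no effect and ±100 for the full control effect.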 Particulars: Jurkat NFAT-bla M1, carbachol, beta-lactamase ratio, 5 h; at 7.69 µM (top of the series) unless noted. An outline of the steps: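 Jurkat cells with NFAT-driven β-lactamase reporter and co-expressed M1 receptor, stimulated with carbachol (final 1 uM, ~EC50), compound titration, 5 h at 37 °C. CCF4 loaded 1 h at RT; 460/530 nm ratio gave %activity and AC50.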

Assay [5] is described as follows: Stat Signaling Pathway (AID 446).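 Also: ME-180 cervical cancer cells given 40 pM IL-6 alongside compound; SIE-controlled beta-lactamase reporter measured as 460/530 nm FRET emission ratio; % is scaled to controls: 0 for no effect and ±100 for the full control effect.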 The following applies: ME-180 SIE beta-lactamase reporter, IL-6 stimulated, 5 h; at 7.69 µM (top of the series) unless noted. An outline of the steps: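 ME-180 SIE-bla cells; overnight plating; cpd + IL-6 40 pM, 5 h, 37 C; LiveBLAzer 2.5 h RT; 460/530 nm emission ratio. Normalized to 300 pM IL-6 and 125 nM JAK inhibitor controls.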

Assay [6] concerns the target Glucocorticoid receptor (Homo sapiens) (UniProt P04150). The experiment in a line: GR-EFC Redistribution (AID 451; calls by dose curve; also: potency is read from the fitted curve at half-maximal effect). The following applies: CHO-K1 GR-EFC translocation, beta-gal luminescence, 2 h. Put shortly: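 CHO-K1 cells expressing nuclear EA and GR-ED fragments of b-gal; compounds titrated up to 46 uM final, 2 h at 37 C. GR nuclear translocation read as complemented b-gal luminescence after 1 h RT detection.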

In assay [7] the target is Mitogen-activated protein kinase 10 (Mus musculus) (UniProt Q61831). Description: JNK3 AlphaScreen Assay (AID 530).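 Also: kinase came from lysate of stimulated human HepG2 cells; signal reports phosphorylation of biotinylated GST-cJun 1-79 at Ser73 with 10 µM ATP; % is scaled to controls: 0 for no effect and ±100 for the full control effect.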 The following applies: JNK3 lysate, c-Jun phosphorylation; series mostly up to 57.1 µM. An outline of the steps: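 qHTS format: compounds tested as titrations against IL-1beta/TNF-alpha-activated HepG2 lysate JNK3 with biotin-GST-cJun substrate and 10 uM ATP at room temperature. Loss of anti-phospho-cJun AlphaScreen signal indicates inhibition.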

Assay [8] addresses 3',5'-cyclic-AMP phosphodiesterase 4B (Homo sapiens) (UniProt Q07343). Description: qHTS Assay for Inhibitors of PDE-IV (AID 607; active = well fitted activation curve with a large enough effect in the main read-out, with a control signal flat, not every such curve was filed as active; also: % of control where 0% means no effect). The following applies: HEK293 ACTOne CNG channel cells, membrane potential fluorescence; series mostly up to 22.9 µM. An outline of the steps:
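ACTOne HEK293 cells carry a modified cAMP-gated CNG channel and express endogenous PDE4; plated 1000 cells/well, compounds up to 22.9 uM final. Membrane-potential dye fluorescence (ex 535/em 590) was read; parental cells received 10 uM forskolin + 100 uM RO 20-1724.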
On the technique in general: qHTS replaces the single test concentration by a dilution series.

The nature of assay [9]: qHTS Assay for Lipid Storage Modulators (AID 1519; calls by dose curve). Particulars: Drosophila S3 cells, BODIPY lipid droplet/cell ratio, laser cytometry, cells loaded with oleic acid; for activity change, negative = inhibition: at 57.5 µM (top of the series). An outline of the steps:
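Cells seeded at 5,000 per well were treated with compounds over a concentration series and loaded with oleic acid (400 uM, as added). Lipid droplet fluorescence (488 nm excitation, 500-530 nm channel) was read by laser-scanning cytometry and normalized to 20 uM Triacsin C.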

The nature of assay [10]: Primary qHTS for small molecule stabilizers of the endoplasmic reticulum resident proteome: Secreted ER Calcium Modulated Protein (SERCaMP) assay (AID 1508630; active = well fitted inhibition curve with a large enough effect; also: % is scaled to controls: 0 for no effect and ±100 for the full control effect). The following applies: SH-SY5Y GLuc-SERCaMP (Gaussia luciferase released on ER calcium loss) secretion, thapsigargin, luminescence; series mostly up to 38.4 µM. An outline of the steps: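 GLuc-SERCaMP-expressing SH-SY5Y cells, pretreated 16 h with compound, are challenged with thapsigargin to empty ER calcium stores; after 4 h, coelenterazine is added directly to the medium and luminescence is imaged.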

Where [11] appears, read: measured here: cell count channel max response.
Setting [12] is: measured here: lipid channel max response.

Chain of Glucocorticoid receptor (Homo sapiens) (P04150 whole entry, looked up, the tested form may be a part): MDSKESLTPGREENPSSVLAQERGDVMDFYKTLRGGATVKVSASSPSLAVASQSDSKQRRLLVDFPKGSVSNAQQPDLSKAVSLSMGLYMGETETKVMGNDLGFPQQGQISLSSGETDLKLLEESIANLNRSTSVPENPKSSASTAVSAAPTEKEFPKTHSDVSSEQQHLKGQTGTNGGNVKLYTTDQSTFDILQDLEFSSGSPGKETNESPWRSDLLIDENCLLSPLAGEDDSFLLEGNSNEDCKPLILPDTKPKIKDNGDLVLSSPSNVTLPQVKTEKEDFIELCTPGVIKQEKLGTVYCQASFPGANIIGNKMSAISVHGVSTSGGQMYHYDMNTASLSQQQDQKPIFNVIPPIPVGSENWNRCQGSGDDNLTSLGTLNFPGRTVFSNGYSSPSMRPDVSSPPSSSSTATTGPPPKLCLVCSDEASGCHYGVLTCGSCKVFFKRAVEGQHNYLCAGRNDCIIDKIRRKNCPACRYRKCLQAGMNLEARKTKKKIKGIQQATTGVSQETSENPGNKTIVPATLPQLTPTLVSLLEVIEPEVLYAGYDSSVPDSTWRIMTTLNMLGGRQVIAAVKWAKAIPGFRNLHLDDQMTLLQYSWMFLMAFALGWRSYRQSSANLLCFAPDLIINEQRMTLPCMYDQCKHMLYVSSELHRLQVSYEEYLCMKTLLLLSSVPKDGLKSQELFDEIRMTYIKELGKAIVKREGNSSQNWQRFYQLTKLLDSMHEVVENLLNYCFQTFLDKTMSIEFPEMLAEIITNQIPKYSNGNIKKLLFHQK
Chain of Cytochrome P450 1A2 (Homo sapiens) (P05177 whole entry, looked up): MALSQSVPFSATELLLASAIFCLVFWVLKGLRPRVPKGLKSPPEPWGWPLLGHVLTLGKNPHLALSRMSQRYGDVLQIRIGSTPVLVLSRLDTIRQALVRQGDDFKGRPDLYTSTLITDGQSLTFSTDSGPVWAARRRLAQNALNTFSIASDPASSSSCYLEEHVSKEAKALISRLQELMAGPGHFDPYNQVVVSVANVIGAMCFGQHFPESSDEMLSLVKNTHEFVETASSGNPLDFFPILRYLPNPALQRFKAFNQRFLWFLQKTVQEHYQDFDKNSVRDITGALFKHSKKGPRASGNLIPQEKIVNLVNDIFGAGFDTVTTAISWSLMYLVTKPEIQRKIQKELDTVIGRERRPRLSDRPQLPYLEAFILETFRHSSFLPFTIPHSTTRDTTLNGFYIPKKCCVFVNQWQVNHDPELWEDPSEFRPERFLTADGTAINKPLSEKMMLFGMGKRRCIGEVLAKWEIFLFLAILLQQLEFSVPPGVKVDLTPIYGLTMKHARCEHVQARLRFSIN
Chain of 3',5'-cyclic-AMP phosphodiesterase 4B (Homo sapiens) (Q07343 whole entry, looked up): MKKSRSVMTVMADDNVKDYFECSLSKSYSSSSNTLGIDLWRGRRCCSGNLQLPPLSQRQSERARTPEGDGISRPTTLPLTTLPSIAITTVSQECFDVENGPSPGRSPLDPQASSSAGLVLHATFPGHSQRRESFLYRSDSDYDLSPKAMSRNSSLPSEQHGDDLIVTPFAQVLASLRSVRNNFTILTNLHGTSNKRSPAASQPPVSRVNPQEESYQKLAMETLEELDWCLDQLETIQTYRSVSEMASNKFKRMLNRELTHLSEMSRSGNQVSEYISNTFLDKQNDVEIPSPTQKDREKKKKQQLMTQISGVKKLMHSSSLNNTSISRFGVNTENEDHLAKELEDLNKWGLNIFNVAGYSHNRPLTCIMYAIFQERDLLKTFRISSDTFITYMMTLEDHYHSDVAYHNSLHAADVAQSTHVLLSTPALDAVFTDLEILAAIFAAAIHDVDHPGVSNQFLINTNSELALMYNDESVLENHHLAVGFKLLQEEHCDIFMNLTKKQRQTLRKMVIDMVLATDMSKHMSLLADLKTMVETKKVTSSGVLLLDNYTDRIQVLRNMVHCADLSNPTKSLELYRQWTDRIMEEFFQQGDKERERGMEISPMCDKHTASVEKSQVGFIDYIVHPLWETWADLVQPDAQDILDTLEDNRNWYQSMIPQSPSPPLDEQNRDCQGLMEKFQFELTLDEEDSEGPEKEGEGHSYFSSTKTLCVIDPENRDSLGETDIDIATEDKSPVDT

On to `CC(=O)N1CCC2(CCCN(c3ccccn3)C2)CC1`, for which the Potency in assay [1] was > 11.4 µM (inactive); in [6], > 46 µM (inactive). Besides, the results for the activity change, negative = inhibition in [2], in assay [4] and in [9] were 4.59% (inactive), 3.45% (inactive) and 5.15% (inactive), respectively. Besides, the Potency entry in assay [3], in assay [8] and in [10] was “inactive” each time. Besides, the activity, negative = inhibition in assay [5] is -5.49% (inactive). Moreover, the compound was classed as inactive in assay [7]. The max response turned out to be 19.4% in assay [9] (setting [11]) and 28% in assay [9] (setting [12]).

On to `CN1CCC2(CC1)CCN(C(=O)c1cc(C(F)(F)F)cc(C(F)(F)F)c1)CC2`, for which the values for the Potency in assay [1] and in assay [6] were > 11.4 µM (inactive) and > 46 µM (inactive), respectively. The figures for the activity change, negative = inhibition in assay [2], in [4] and in assay [9] were -8.71% (inactive), -5.98% (inactive) and 1.93% (inactive), respectively. Also, the Potency result in [3], in [8] and in [10] was “inactive” in each case. Further, in assay [5], the activity, negative = inhibition is -2.34% (inactive). Also, the compound was called inactive in assay [7]. Also, the max response was -7.21% in [9] (setting [11]) and -4.06% in assay [9] (setting [12]).

Consider `COc1ccc(C(=O)N2CCC3(CC2)CN(Cc2ccc(C#N)cc2)C3)cc1`, for which the Potency is > 11.4 µM (inactive) in [1] and > 46 µM (inactive) in assay [6]. The activity change, negative = inhibition in assay [2] is 11% (inactive); in assay [4] it was -0.922% (inactive); in [9] it was -3% (inactive). Moreover, the Potency result in [3], in assay [8] and in assay [10] was “inactive” each time. Also, the activity, negative = inhibition in assay [5] is 8.44% (inactive). For the same compound, in [7], the outcome was inactive. For the same compound, the values for the max response in assay [9] (setting [11]) and in assay [9] (setting [12]) were 13.1% and 11.7%, respectively.

On to `COC(=O)N1CCC[C@@]2(CCN(c3ccccn3)C2)C1`, for which the values for the Potency in [1], in assay [3] and in assay [6] were > 11.4 µM (inactive), 15.8 µM (active) and > 46 µM (inactive), respectively. In addition, the activity change, negative = inhibition in [2] is -6.02% (inactive); in assay [4], -1.97% (inactive); in [9], 5.17% (inactive). For the same compound, the activity, negative = inhibition in [5] is 7.71% (inactive). Besides, in assay [7], the outcome was inactive. Further, the Potency entry in assay [8] and in assay [10] was “inactive” in each case. Also, the results for the max response in [9] (setting [11]) and in [9] (setting [12]) were 2.62% and 11%, respectively.

Turning to `COCC(=O)N1CCC2(CC1)CN(Cc1cc(C(F)(F)F)cc(C(F)(F)F)c1)C2`, the Potency was > 11.4 µM (inactive) in assay [1], 25.1 µM (active) in [3] and > 46 µM (inactive) in assay [6]. The activity change, negative = inhibition was 11% (inactive) in [2], 23.6% (inactive) in assay [4] and -7.21% (inactive) in assay [9]. The activity, negative = inhibition in assay [5] is -2.63% (inactive). For the same compound, in assay [7], the call was inactive. In addition, the Potency result in assay [8] and in assay [10] was “inactive” in each case. The max response is 25.1% in [9] (setting [11]) and 17.9% in [9] (setting [12]).

Turning to `COCC(=O)N1CCC2(CCCN(C(=O)Nc3cccc(F)c3)C2)CC1`, the results for the Potency in [1] and in [6] were > 11.4 µM (inactive) and > 46 µM (inactive), respectively. Also, the results for the activity change, negative = inhibition in [2], in assay [4] and in assay [9] were -4.55% (inactive), 3.84% (inactive) and 7.2% (inactive), respectively. For the same compound, the Potency entry in assay [3], in assay [8] and in assay [10] was “inactive” in each case. For the same compound, the activity, negative = inhibition in assay [5] is -4.68% (inactive). In addition, the compound was classed as inactive in [7]. Also, the max response in [9] (setting [11]) is 4.52%; in assay [9] (setting [12]), 14.2%.

For `Cc1noc(C)c1C(=O)N1CCC[C@@]2(CCN(c3ncccn3)C2)C1`, the Potency in [1] is > 11.4 µM (inactive); in assay [6], > 46 µM (inactive). The activity change, negative = inhibition was 2.18% (inactive) in [2], 7.6% (inactive) in assay [4] and -1.94% (inactive) in [9]. Also, the Potency entry in [3], in assay [8] and in assay [10] was “inactive” throughout. Moreover, the activity, negative = inhibition in assay [5] was -3.95% (inactive). Besides, in [7], the result was inactive. The max response in assay [9] (setting [11]) stood at 7.95%; in assay [9] (setting [12]), 6.75%.
